# Results reported in publication PMC5540273 (PLoS ONE, 2017).
# Test system: CDK4
# Settings: concentration: 1 μM,replicates: in singlicate; n = 1
# 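Further: KINOMEscan kinase panel screen.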
row,SMILES,%Inh [%]
1,Cc1n[nH]c2ccc(-c3cc(OC[C@@H](N)Cc4ccccc4)cnc3-c3ccoc3)cc12.O=C(O)C(F)(F)F.O=C(O)C(F)(F)F [GSK507358],10
2,CC(C)Nc1cc(-c2ccc3c(N)n[nH]c3c2)nc(N)n1 [GSK2221681],0
3,CNC(=O)c1ccccc1Sc1ccc2c(/C=C/c3ccccn3)n[nH]c2c1,0
4,Cl.Cl.NC[C@H](Cc1ccc(C(F)(F)F)cc1)NC(=O)c1cc(Br)c(-c2ccnc3[nH]ccc23)s1 [GSK1487252],0
5,Cl.Cl.Nc1nc(-c2ccc3c(N)n[nH]c3c2)cc(N2CCCC(NC(=O)c3ccccc3)C2)n1 (stereo not drawn) [GSK2286775],0
6,O=C(NCCCN1CCOC1=O)c1cnc(NCc2cc(Cl)ccc2Cl)nc1NC1CCCC1,12
7,CN(C)CC(O)COc1ccc(Nc2nccc(-c3cnn4nc(N5CCOCC5)ccc34)n2)cc1 (stereo not drawn) [GW767488],100
8,Cc1ccc(-n2nc(C(C)(C)C)cc2NC(=O)Nc2ccc(OCCN3CCOCC3)c3ccccc23)cc1 [GW839464],0
9,Cc1cc(C(=O)Nc2ccc(Oc3ccc4nc(NC(=O)C5CC5)cn4n3)cc2)nn1-c1ccccc1,4
10,C=CC(=O)Nc1cc2c(Nc3ccc(F)c(Cl)c3)ncnc2cc1OCCCN1CCOCC1 [GW781483],23
11,Cc1cc2cn[nH]c2cc1-c1cccc2c(N)c(C(N)=O)nnc12,18
12,C[C@@H]1CCN(C(=O)CC#N)C[C@@H]1N(C)c1ncnc2[nH]ccc12,0
13,CC(C)N1C(=O)Cc2cc(Nc3ncc(C(F)(F)F)c(NCc4cccc(S(C)(=O)=O)c4)n3)ccc21,35
14,C[C@H]1Oc2cc(cnc2N)-c2c(nn(C)c2C#N)CN(C)C(=O)c2ccc(F)cc21,0
15,Cc1occc1-c1nc(N)c(OC[C@@H](N)Cc2c[nH]c3ccccc23)cc1-c1cc2c(C)n[nH]c2cn1 [GSK1660450],0
16,Cc1ccc2c(-c3ccncc3)c(-c3ccc(F)cc3)nn2c1.Cl [GW461484],28
17,CCN(CC)CCCCNc1ncc2cc(-c3c(Cl)cccc3Cl)c(NC(=O)NC(C)(C)C)nc2n1,9
18,CCN(CC)CCOc1ccc(Nc2ncc3cc(-c4c(Cl)cccc4Cl)c(=O)n(C)c3n2)cc1 [SB-601273],89
19,NC(=O)c1cc(-c2ccccc2)cc2c(C3CCNCC3)c[nH]c12 [GSK301362],13
20,CCn1c(-c2nonc2N)nc2c(C#CC(C)(C)O)nc(OCCN)cc21.Cl.Cl [GSK902056],0
21,O=C(NCCNc1ccnc(NCc2ccc(F)cc2)n1)c1cc2ccccc2s1 [GSK1379944],1
22,Cl.Oc1cc(-c2nc(-c3ccccc3)[nH]c2-c2ccncc2)ccc1Cl [SB-386023],47
23,COc1ccc(C[C@@H](CN)NC(=O)c2cc(Br)c(-c3ccnc4[nH]ccc34)s2)cc1.Cl.Cl [GSK1389063],0
24,Cl.Cl.NC[C@H](CC1CCCCC1)NC(=O)c1cc(Br)c(-c2ccnc3[nH]ccc23)s1 [GSK1581427],0
25,CN(C)CCOc1ccc(-c2cc(-c3c[nH]nc3-c3ccccn3)ccn2)cc1 [GW835314],45
26,C[C@@H](Oc1cc(-c2cnn(C3CCNCC3)c2)cnc1N)c1c(Cl)ccc(F)c1Cl,0
27,Nc1nc(Nc2ccccc2)cc(-c2ccc3c(N)n[nH]c3c2)n1 [GSK2225749],0

# Test system: CDK5
# Settings: concentration: 1 μM,replicates: in singlicate; n = 1
row,SMILES,%Inh [%]
1,Cc1n[nH]c2ccc(-c3cc(OC[C@@H](N)Cc4ccccc4)cnc3-c3ccoc3)cc12.O=C(O)C(F)(F)F.O=C(O)C(F)(F)F [GSK507358],0
2,CC(C)Nc1cc(-c2ccc3c(N)n[nH]c3c2)nc(N)n1 [GSK2221681],0
3,CNC(=O)c1ccccc1Sc1ccc2c(/C=C/c3ccccn3)n[nH]c2c1,3
4,Cl.Cl.NC[C@H](Cc1ccc(C(F)(F)F)cc1)NC(=O)c1cc(Br)c(-c2ccnc3[nH]ccc23)s1 [GSK1487252],0
5,Cl.Cl.Nc1nc(-c2ccc3c(N)n[nH]c3c2)cc(N2CCCC(NC(=O)c3ccccc3)C2)n1 (stereo not drawn) [GSK2286775],0
6,O=C(NCCCN1CCOC1=O)c1cnc(NCc2cc(Cl)ccc2Cl)nc1NC1CCCC1,10
7,CN(C)CC(O)COc1ccc(Nc2nccc(-c3cnn4nc(N5CCOCC5)ccc34)n2)cc1 (stereo not drawn) [GW767488],6
8,Cc1ccc(-n2nc(C(C)(C)C)cc2NC(=O)Nc2ccc(OCCN3CCOCC3)c3ccccc23)cc1 [GW839464],5
9,Cc1cc(C(=O)Nc2ccc(Oc3ccc4nc(NC(=O)C5CC5)cn4n3)cc2)nn1-c1ccccc1,0
10,C=CC(=O)Nc1cc2c(Nc3ccc(F)c(Cl)c3)ncnc2cc1OCCCN1CCOCC1 [GW781483],0
11,Cc1cc2cn[nH]c2cc1-c1cccc2c(N)c(C(N)=O)nnc12,88
12,C[C@@H]1CCN(C(=O)CC#N)C[C@@H]1N(C)c1ncnc2[nH]ccc12,0
13,CC(C)N1C(=O)Cc2cc(Nc3ncc(C(F)(F)F)c(NCc4cccc(S(C)(=O)=O)c4)n3)ccc21,9
14,C[C@H]1Oc2cc(cnc2N)-c2c(nn(C)c2C#N)CN(C)C(=O)c2ccc(F)cc21,11
15,Cc1occc1-c1nc(N)c(OC[C@@H](N)Cc2c[nH]c3ccccc23)cc1-c1cc2c(C)n[nH]c2cn1 [GSK1660450],0
16,Cc1ccc2c(-c3ccncc3)c(-c3ccc(F)cc3)nn2c1.Cl [GW461484],0
17,CCN(CC)CCCCNc1ncc2cc(-c3c(Cl)cccc3Cl)c(NC(=O)NC(C)(C)C)nc2n1,14
18,CCN(CC)CCOc1ccc(Nc2ncc3cc(-c4c(Cl)cccc4Cl)c(=O)n(C)c3n2)cc1 [SB-601273],0
19,NC(=O)c1cc(-c2ccccc2)cc2c(C3CCNCC3)c[nH]c12 [GSK301362],0
20,CCn1c(-c2nonc2N)nc2c(C#CC(C)(C)O)nc(OCCN)cc21.Cl.Cl [GSK902056],0
21,O=C(NCCNc1ccnc(NCc2ccc(F)cc2)n1)c1cc2ccccc2s1 [GSK1379944],0
22,Cl.Oc1cc(-c2nc(-c3ccccc3)[nH]c2-c2ccncc2)ccc1Cl [SB-386023],32
23,COc1ccc(C[C@@H](CN)NC(=O)c2cc(Br)c(-c3ccnc4[nH]ccc34)s2)cc1.Cl.Cl [GSK1389063],0
24,Cl.Cl.NC[C@H](CC1CCCCC1)NC(=O)c1cc(Br)c(-c2ccnc3[nH]ccc23)s1 [GSK1581427],0
25,CN(C)CCOc1ccc(-c2cc(-c3c[nH]nc3-c3ccccn3)ccn2)cc1 [GW835314],0
26,C[C@@H](Oc1cc(-c2cnn(C3CCNCC3)c2)cnc1N)c1c(Cl)ccc(F)c1Cl,12
27,Nc1nc(Nc2ccccc2)cc(-c2ccc3c(N)n[nH]c3c2)n1 [GSK2225749],0
